Six compounds from PubChem BioAssay (NCATS) can be followed below.

Structures are written as SMILES. Inconclusive results are not listed. Active and inactive are the calls of the source. Unless noted, calls follow the shape of the dose curve; as a rule, active = well fitted inhibition curve with a large enough effect; inconclusive = small, poorly fitted or top-dose-only effect; inactive = flat fitted curve, though single readings scatter.

Assay [1] is described as follows: qHTS drug screen for cell cycle checkpoint inhibitors in PARPi-resistant BRCA-mutant ovarian cancer cell lines. (AID 1963452; calls by dose curve). Particulars: PEO1/OlaR viability, CellTiter-Glo luminescence, 96 h, stronger effect = lower value. An outline of the steps:
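PEO1, PEO4 and PEO1/OlaR ovarian cancer cells, 600 per well, exposed 96 h at 37C to a dilution series. Viability read by CellTiter-Glo luminescence, normalized to DMSO and empty wells; activity summarized as Z-AUC.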
On the technique in general: Quantitative high-throughput screening tests each substance at several concentrations.

A short description of assay [2]: qHTS for identification of novel therapeutic agents for treatment of microphthalmiaassociated transcription factor (MiT) renal cell carcinoma (RCC) (AID 1963991). The note with it: CellTiter-Glo, 48 h, stronger effect = lower value. In short, it runs like this:
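Curves over 11 concentrations were fitted to CellTiter-Glo luminescence, scaled between empty wells (0%) and DMSO (100%) viability. Cells were UOK109, UOK124 and UOK145 TFE3-fusion RCC lines at 500/well, exposed 48 hours at 37 C.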

Assay [3] is described as follows: qHTS profiling for inhibitors of Plasmodium falciparum proliferation (AID 504749). Also: nearly all actives have a fitted effect of over 60% in size. Also: potency is read from the fitted curve at half-maximal effect.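 As to activity, negative = inhibition: 0% = DMSO vehicle and full inhibition = artemisinin control.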 The note with it: P. falciparum in erythrocytes, SYBR Green DNA, 72 h, at 28.7 µM (top of the series). In short, it runs like this: (§1)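 P. falciparum-infected erythrocytes (0.3% parasitemia, 2.5% hematocrit) incubated with compound 72 h at 37 C, 5% CO2. Parasite DNA detected by SYBR Green after lysis, overnight at room temperature; normalised to 0.29 uM artemisinin and DMSO.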

In assay [4] the test system is 3D7. The assay is described as above. The note with it: P. falciparum in erythrocytes, SYBR Green DNA, 72 h; series mostly up to 28.7 µM. In short, it runs like this: as §1
Assay [5] deals with 7G8. The assay is described as above. The note with it: P. falciparum in erythrocytes, SYBR Green DNA, 72 h; series mostly up to 28.7 µM. An outline of the steps: as §1
The test system of assay [6] is AA1029. The description is as above. Particulars: P. falciparum in erythrocytes, SYBR Green DNA, 72 h; series mostly up to 28.7 µM. In short, it runs like this: as §1
Assay [7] concerns AS120. Described as above. The note with it: P. falciparum in erythrocytes, SYBR Green DNA, 72 h; series mostly up to 28.7 µM. In short, it runs like this:
as §1

For assay [8], the system named is ATS95. Described as above. The note with it: P. falciparum in erythrocytes, SYBR Green DNA, 72 h; series mostly up to 28.7 µM. In short, it runs like this: as §1
In assay [9] the test system is CP192. The description is as above. The note with it: P. falciparum in erythrocytes, SYBR Green DNA, 72 h; series mostly up to 28.7 µM. In short, it runs like this: as §1
In assay [10] the test system is CP194. Described as above. The note with it: P. falciparum in erythrocytes, SYBR Green DNA, 72 h; series mostly up to 28.7 µM. An outline of the steps: as §1
The test system of assay [11] is CP201. The assay is described as above. Particulars: P. falciparum in erythrocytes, SYBR Green DNA, 72 h; series mostly up to 28.7 µM. In short, it runs like this:
as §1

In assay [12] the test system is CP215. The assay is described as above. The note with it: P. falciparum in erythrocytes, SYBR Green DNA, 72 h; series mostly up to 28.7 µM. An outline of the steps: as §1
Assay [13] concerns CP217. The assay is described as above. The note with it: P. falciparum in erythrocytes, SYBR Green DNA, 72 h; series mostly up to 28.7 µM. An outline of the steps:
as §1

In assay [14] the test system is CP237. Described as above. Particulars: P. falciparum in erythrocytes, SYBR Green DNA, 72 h; series mostly up to 28.7 µM. In short, it runs like this: as §1
For assay [15], the system named is ATS189. The assay is described as above. The note with it: P. falciparum in erythrocytes, SYBR Green DNA, 72 h; series mostly up to 28.7 µM. An outline of the steps: as §1
In assay [16] the test system is C2A. Described as above. Particulars: P. falciparum in erythrocytes, SYBR Green DNA, 72 h; series mostly up to 28.7 µM. An outline of the steps:
as §1

In assay [17] the test system is CP185. The description is as above. The note with it: P. falciparum in erythrocytes, SYBR Green DNA, 72 h; series mostly up to 28.7 µM. In short, it runs like this: as §1
Assay [18] has as its system CP191. The assay is described as above. Particulars: P. falciparum in erythrocytes, SYBR Green DNA, 72 h; series mostly up to 28.7 µM. In short, it runs like this: as §1
For assay [19], the system named is CP211. The assay is described as above. The note with it: P. falciparum in erythrocytes, SYBR Green DNA, 72 h; series mostly up to 28.7 µM. In short, it runs like this: as §1
For assay [20], the system named is CP203. Described as above. The note with it: P. falciparum in erythrocytes, SYBR Green DNA, 72 h; series mostly up to 28.7 µM. An outline of the steps:
as §1

Setting [21] is: measured here: PEO1 parental Z-AUC.
Setting [22] is: TFE3-RCC UOK109 viability, measured here: UOK109 Z-AUC.
Setting [23] is: TFE3-RCC viability, measured here: UOK124 Z-AUC.
Where [24] appears, read: TFE3-RCC viability, measured here: UOK145 Z-AUC.

With `CCOC(=O)c1ccc(C#Cc2ccc3c(c2)C(C)(C)CCS3)nc1`, the Z-AUC in assay [1] is 1.4 (inactive); in assay [1] (setting [21]), 1.62; in [1] (measured here: PEO4 Z-AUC) it was 1.15. Further, the z-score in assay [2] (setting [22]) worked out at 0.0377; in assay [2] (setting [23]) it was 0.696; in assay [2] (setting [24]), 0.0993. For the same compound, the activity, negative = inhibition in assay [3] (parasite line B) was -14.4% (inactive). Besides, the Potency result in assay [4], in assay [6], in assay [7], in assay [8], in assay [9] and in assay [10] was “inactive” in each case. Further, the Potency result in [11], in assay [12], in assay [13] and in [14] was “inactive” each time. For the same compound, the Potency in [5] is 12.6 µM (active).
For `OC(Cn1cncn1)(Cn1cncn1)c1ccc(F)cc1F`, the figures for the Z-AUC in assay [1], in assay [1] (setting [21]) and in assay [1] (measured here: PEO4 Z-AUC) were -0.0807 (inactive), 0.99 and 1.12, respectively. For the same compound, the z-score was 0.751 in [2] (setting [22]), 0.906 in assay [2] (setting [23]) and -0.107 in assay [2] (setting [24]). In addition, the activity, negative = inhibition in assay [3] (parasite line A) was 5.43% (inactive). Further, the Potency result in assay [4], in assay [5], in assay [6], in assay [7], in assay [15] and in assay [8] was “inactive” in each case. For the same compound, the Potency result in assay [16], in assay [17], in [18], in [9], in assay [10] and in assay [11] was “inactive” in each case. Moreover, the Potency result in assay [19], in assay [12], in [13] and in assay [14] was “inactive” throughout.
For `Cn1nnc2c(C(N)=O)ncn2c1=O`, the Z-AUC in assay [1] is 1.52 (inactive); in assay [1] (setting [21]), 1.36; in assay [1] (measured here: PEO4 Z-AUC), 1.39. The z-score in assay [2] (setting [22]) came out at 0.106; in assay [2] (setting [23]), 0.527; in [2] (setting [24]), 0.42. Besides, the activity, negative = inhibition was 6.45% (inactive) in assay [3] (parasite line A) and 3.99% (inactive) in assay [3] (parasite line B). For the same compound, the Potency entry in assay [4], in [5], in assay [6], in assay [7], in [15] and in [8] was “inactive” each time. Besides, the Potency result in assay [16], in [17], in assay [18], in assay [9], in assay [10] and in assay [11] was “inactive” each time. Also, the Potency entry in assay [20], in assay [19], in [13] and in [14] was “inactive” in each case.
For the compound `CN(Cc1cc(Br)cc(Br)c1N)C1CCCCC1`, the values for the Z-AUC in [1], in [1] (setting [21]) and in assay [1] (measured here: PEO4 Z-AUC) were 1.09 (inactive), 1.12 and 1.04, respectively. In addition, the z-score in [2] (setting [22]) was 1.13; in assay [2] (setting [23]), 0.389; in assay [2] (setting [24]), 1.53. The activity, negative = inhibition in [3] (parasite line A) was -5.78% (inactive); in assay [3] (parasite line B), -15.1% (inactive). The Potency entry in [6], in [7], in assay [15], in assay [16], in assay [17] and in assay [18] was “inactive” throughout. Besides, the Potency result in [9], in assay [10], in [11], in assay [20], in [19] and in assay [12] was “inactive” in each case. Besides, the Potency entry in assay [13] was “inactive”.
For the compound `Cn1c(=O)c2c(ncn2CC(O)CO)n(C)c1=O` (centres undefined), the z-score came out at 0.0441 in assay [2] (setting [22]), 0.351 in [2] (setting [23]) and 0.429 in [2] (setting [24]).
On to `COc1nc(N)nc2c1ncn2[C@@H]1O[C@H](CO)[C@@H](O)[C@@H]1O`, for which the z-score turned out to be 0.831 in assay [2] (setting [22]), 1.01 in assay [2] (setting [23]) and 0.757 in assay [2] (setting [24]). For the same compound, the activity, negative = inhibition in assay [3] (parasite line A) was -5.23% (inactive); in assay [3] (parasite line B), -4.98% (inactive). The Potency result in [4], in assay [6], in [7], in [15], in [8] and in [16] was “inactive” throughout. In addition, the Potency entry in [17], in assay [18], in assay [9], in assay [10], in assay [11] and in [19] was “inactive” in each case. Also, the Potency result in [12], in assay [13] and in assay [14] was “inactive” in each case.
